For part of these data: Results with a measured potency or affinity are listed apart. Active and inactive are the calls of the source. Numbered stars: 1 amine (or outer) side, 2 acyl side, 3 side chain; on linkers, the order of the positions; unused ones are H or OH. Bridge positions count the residues as written; N and C are the ends. Square brackets hold non-standard residues; d marks the D form. Peptide text beside a SMILES is read from it. I, II: the chains in the order shown. Actinocin(9to1) = Cc1c2oc3c(C)ccc(C(=O)[*:1])c3nc-2c(C(=O)[*:2])c(N)c1=O; NMeV = CN[C@H](C(=O)O)C(C)C; Sar = CNCC(=O)O
Key:
[1] = Ebola virus entry assay, green fluorescence channel
[2] = Ebola virus entry assay, blue channel fluorescence
[3] = Ebola virus entry assay, green fluorescence channel; remark: listed apart in the source
[4] = Ebola virus entry assay, ratio channel readout
[5] = Ebola virus entry assay, blue channel fluorescence; remark: listed apart in the source
[6] = Ebola virus entry assay, green channel fluorescence
[7] = Ebola virus entry assay, blue channel fluorescence; remark: listed apart in the source
[8] = Ebola virus entry assay, reporter ratio channel; AC50: Channel type: primary unless noted; outcome: Channel type: primary unless noted
[9] = Ebola virus entry assay, blue channel (ratio component)
[10] = Ebola virus entry assay, ratio channel

Measured: efficacy
Throughout, for efficacy: 0% is about no effect.

CCCCC1=NC2(CCCC2)C(=O)N1Cc1ccc(-c2ccccc2-c2nn[nH]n2)cc1
inactive: [1] 32.1% | [2] | [3] | [4] | [5] | [6] | [7] | [8] | [9]

Cc1nc2n(c(=O)c1CCN1CCC(c3noc4cc(F)ccc34)CC1)CCC[C@H]2O
inactive: [1] 18.4% | [2] | [3] | [4] | [5] | [6] | [7] | [8] | [9]

N[C@@H]1C[C@H]1c1ccccc1
inactive: [1] -26.4% | [2] | [3] | [4] | [10] | [6] | [7] | [8] | [9]

N[C@@H](Cc1ccc(N(CCCl)CCCl)cc1)C(=O)O
inactive: [1] 12.7% | [2] | [3] | [4] | [5] | [6] | [7] | [8] | [9]

Cc1ccccc1N1C(=O)c2cc(S(N)(=O)=O)c(Cl)cc2NC1C (configuration not stated)
inactive: [1] 25.2% | [2] | [3] | [4] | [10] | [6] | [7] | [8] | [9]

NC12CC3CC(CC(C3)C1)C2
inactive: [1] 15% | [2] | [3] | [4] | [5] | [6] | [7] | [8] | [9]

O=C1NC(=O)C(c2ccccc2)(c2ccccc2)N1
inactive: [1] 9.61% | [2] | [3] | [4] | [5] | [6] | [7] | [8] | [9]

COC(=O)C(c1ccccc1Cl)N1CCc2sccc2C1 (configuration not stated)
inactive: [1] 27.9% | [2] | [3] | [4] | [5] | [6] | [7] | [8] | [9]

CC(c1cc2ccccc2s1)N(O)C(N)=O (configuration not stated)
inactive: [1] -17.4% | [2] | [3] | [4] | [10] | [6] | [7] | [8] | [9]

COc1ccccc1Oc1c(NS(=O)(=O)c2ccc(C(C)(C)C)cc2)nc(-c2ncccn2)nc1OCCO
inactive: [1] -15.4% | [2] | [3] | [4] | [5] | [6] | [7] | [8] | [9]

O=C1N=C(O)CN1/N=C/c1ccc(-c2ccc([N+](=O)[O-])cc2)o1
inactive: [1] 24% | [2] | [3] | [4] | [5] | [6] | [7] | [8] | [9]

CCOC(=O)[C@H](CCc1ccccc1)N[C@@H](C)C(=O)N1Cc2cc(OC)c(OC)cc2C[C@H]1C(=O)O
inactive: [1] 30.5% | [2] | [3] | [4] | [10] | [6] | [7] | [8] | [9]

O=C(C1CCCCC1)N1CC(=O)N2CCc3ccccc3C2C1 (configuration not stated)
inactive: [1] 43.7% | [2] | [3] | [4] | [5] | [6] | [7] | [8] | [9]

C[C@@H](c1ncncc1F)C(O)(Cn1cncn1)c1ccc(F)cc1F (some centres not stated)
inactive: [1] -14.3% | [2] | [3] | [4] | [5] | [6] | [7] | [8] | [9]

CC1(C)S[C@@H]2[C@H](NC(=O)C(C(=O)O)c3ccccc3)C(=O)N2[C@H]1C(=O)O (some centres not stated)
inactive: [1] 26% | [2] | [3] | [4] | [5] | [6] | [7] | [8] | [9]

c1cnc2cc3c(cc2n1)C1CNCC3C1
inactive: [1] -29.9% | [2] | [3] | [4] | [5] | [6] | [7] | [8] | [9]

COc1ccc(Cl)cc1C(=O)NCCc1ccc(S(=O)(=O)NC(=O)NC2CCCCC2)cc1
inactive: [1] 15.6% | [2] | [3] | [4] | [5] | [6] | [7] | [8] | [9]

CC1=C(C(=O)O)N2C(=O)[C@@H](NC(=O)[C@H](N)c3ccccc3)[C@H]2SC1
inactive: [1] 11.4% | [2] | [3] | [4] | [5] | [6] | [7] | [8] | [9]

CN1C(=O)CC(C)(c2ccccc2)C1=O (configuration not stated)
inactive: [1] -45.4% | [2] | [3] | [4] | [5] | [7] | [8] | [9]

CN1C(CCl)Nc2cc(Cl)c(S(N)(=O)=O)cc2S1(=O)=O (configuration not stated)
inactive: [1] -11.6% | [2] | [3] | [4] | [10] | [6] | [7] | [8] | [9]

CC[C@@H](CO)NCCN[C@@H](CC)CO
inactive: [1] -17.1% | [2] | [3] | [4] | [5] | [6] | [7] | [8] | [9]

NNCCc1ccccc1
inactive: [1] -18.8% | [2] | [3] | [4] | [5] | [6] | [7] | [8] | [9]

O=P1(NCCCl)OCCCN1CCCl (configuration not stated)
inactive: [1] 14.4% | [2] | [3] | [4] | [5] | [6] | [7] | [8] | [9]

Cc1c(OCC(F)(F)F)ccnc1CS(=O)c1nc2ccccc2[nH]1 (configuration not stated)
inactive: [1] 18.5% | [2] | [3] | [4] | [5] | [6] | [7] | [8] | [9]

O=C1NC(c2ccccc2)(c2ccccc2)C(=O)N1COP(=O)(O)O
inactive: [1] -16% | [2] | [3] | [4] | [10] | [6] | [7] | [8] | [9]

CC(=O)OCC(CCn1cnc2cnc(N)nc21)COC(C)=O
inactive: [1] 17.3% | [2] | [3] | [4] | [5] | [6] | [7] | [8] | [9]

CCN(C(C)=O)c1cccc(-c2ccnc3c(C#N)cnn23)c1
inactive: [1] 22.6% | [2] | [3] | [4] | [5] | [6] | [7] | [8] | [9]

CC(C)n1c(/C=C/[C@@H](O)C[C@@H](O)CC(=O)O)c(-c2ccc(F)cc2)c2ccccc21
inactive: [1] 14.5% | [2] | [3] | [4] | [5] | [6] | [7] | [8] | [9]

CC(=O)Nc1nnc(S(N)(=O)=O)s1
inactive: [1] -19.1% | [2] | [3] | [4] | [5] | [7] | [8] | [9]

CC1OC(C)OC(C)O1 (configuration not stated)
inactive: [1] 12.6% | [2] | [3] | [4] | [5] | [6] | [7] | [8] | [9]

OCCN1C[C@H](O)[C@@H](O)[C@H](O)[C@H]1CO
inactive: [1] -21.2% | [2] | [3] | [4] | [5] | [6] | [7] | [8] | [9]

CCN1CCN(C(=O)N[C@@H](C(=O)N[C@@H]2C(=O)N3C(C(=O)O)=C(CSc4nnnn4C)CS[C@H]23)c2ccc(O)cc2)C(=O)C1=O
inactive: [1] -23.3% | [2] | [3] | [4] | [5] | [6] | [7] | [8] | [9]

Cc1onc(-c2ccccc2Cl)c1C(=O)N[C@@H]1C(=O)N2[C@@H]1SC(C)(C)[C@@H]2C(=O)O
inactive: [1] 13.5% | [2] | [3] | [4] | [5] | [6] | [7] | [8] | [9]

Cc1cnc(C(=O)NCCc2ccc(S(=O)(=O)NC(=O)NC3CCCCC3)cc2)cn1
inactive: [1] -14.5% | [2] | [3] | [4] | [5] | [6] | [7] | [8] | [9]

O=C(O)c1ccc(-n2nc(-c3ccccc3O)nc2-c2ccccc2O)cc1
inactive: [1] 48% | [2] | [3] | [4] | [5] | [7] | [8]

CC(C)C1CCC(C(=O)N[C@H](Cc2ccccc2)C(=O)O)CC1 (some centres not stated)
inactive: [1] -31.7% | [2] | [3] | [4] | [10] | [6] | [7] | [8] | [9]

CCCCc1ncc(/C=C(\Cc2cccs2)C(=O)O)n1Cc1ccc(C(=O)O)cc1
inactive: [1] -11.8% | [2] | [3] | [4] | [10] | [6] | [7] | [8] | [9]

CCC(C(N)=O)N1CCCC1=O (configuration not stated)
inactive: [1] -12.2% | [2] | [3] | [4] | [10] | [6] | [7] | [8] | [9]

CC(C)c1c(C(=O)Nc2ccccc2)c(-c2ccccc2)c(-c2ccc(F)cc2)n1CC[C@@H](O)C[C@@H](O)CC(=O)O
inactive: [1] 32.2% | [2] | [3] | [4] | [10] | [6] | [8] | [9]

COc1ccccc1OCC(O)COC(N)=O (configuration not stated)
inactive: [1] -13% | [2] | [3] | [4] | [6] | [7] | [8] | [9]

Cc1c2oc3c(C)ccc(C(=O)N[C@@H]4C(=O)N[C@H](C(C)C)C(=O)N5CCC[C@H]5C(=O)N(C)CC(=O)N(C)[C@@H](C(C)C)C(=O)O[C@@H]4C)c3nc-2c(C(=O)N[C@@H]2C(=O)N[C@H](C(C)C)C(=O)N3CCC[C@H]3C(=O)N(C)CC(=O)N(C)[C@@H](C(C)C)C(=O)O[C@@H]2C)c(N)c1=O (I: T[dV]P[Sar][NMeV] / II: T[dV]P[Sar][NMeV]; ester I:1-I:C, II:1-II:C; linker I:N-II:N via Actinocin(9to1))
inactive: [1] 27.3% | [2] | [3] | [4] | [10] | [6] | [7] | [8] | [9]

Nc1nc2c(ncn2COCCO)c(=O)[nH]1
inactive: [1] -5.83% | [2] | [3] | [4] | [10] | [6] | [7] | [8] | [9]

— PubChem BioAssay (NCATS)
